Source: PubChem
An excerpt weighted towards active compounds, which were near 31% of everything screened.
CYP2C9 activ: human CYP2C9 activators, primary screen, biochemical, luminescence. recombinant CYP2C9, luciferin-H conversion; active compounds read high; factor 1 = untreated enzyme, 0 = blocked. activation factor at 5 µM. hit rate 1.4% among 96,000;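 active = activation factor of 2 or more for CYP2C9 at a 5 µM dose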
Target sequence (P11712 whole entry, looked up): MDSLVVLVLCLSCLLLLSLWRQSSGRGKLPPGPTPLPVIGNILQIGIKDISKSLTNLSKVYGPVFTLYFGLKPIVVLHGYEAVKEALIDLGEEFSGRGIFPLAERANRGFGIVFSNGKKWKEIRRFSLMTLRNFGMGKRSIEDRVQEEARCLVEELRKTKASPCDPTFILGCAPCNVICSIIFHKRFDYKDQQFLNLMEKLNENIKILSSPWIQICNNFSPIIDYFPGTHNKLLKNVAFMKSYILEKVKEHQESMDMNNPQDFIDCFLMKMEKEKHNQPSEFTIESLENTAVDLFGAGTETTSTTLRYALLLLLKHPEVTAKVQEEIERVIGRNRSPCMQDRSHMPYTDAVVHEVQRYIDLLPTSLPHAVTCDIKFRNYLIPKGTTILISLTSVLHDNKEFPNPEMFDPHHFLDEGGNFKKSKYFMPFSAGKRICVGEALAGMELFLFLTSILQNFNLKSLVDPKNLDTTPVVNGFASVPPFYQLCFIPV
PLAP activator: PLAP enzyme activators, biochemical, luminescence, HTS; Alkaline phosphatase, placental type (Homo sapiens), P05187; purified PLAP enzyme, luminescent substrate read-out; active compounds read high; activation fold at 20 µM; hit rate 1.2% among 96,000; AID 696, 2007; in the data active = activation fold above about 2
CYP2C9 inhib: blockers of cytochrome P450 2C9 activity – biochemical, luminescence, ADME assay, primary screen; P11712; CYP2C9 Supersomes, luciferin-H conversion; inhibition, % at 5 µM; hit rate 20% among 96,000;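 active = blocking of liver enzyme CYP2C9 beyond about 50% at 5 µM, limit read from the data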
CYP2C19 act: human CYP2C19 activators, primary screen, biochemical, luminescence; recombinant CYP2C19, luciferin-H EGE luminescence; active compounds read high; 0 = fully inhibited enzyme, 1 = untreated enzyme; activation factor at 5 µM; 96,000 tested, under 10 active;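 active = activation factor of at least 2 at 5 µM in the primary screen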
CYP2C19 inhib: blockers of cytochrome P450 2C19 activity – biochemical, luminescence, ADME assay, primary screen; P33261; CYP2C19 Supersomes, luciferin-H EGE luminescence, 30 min; inhibition, % at 5 µM; hit rate 21% among 96,000; AID 778, 2007;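 active = CYP2C19 inhibition above a set limit at 5 µM in the primary screen, cut at about 50% in these data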
Each line names hits and unclear results; the compound was inactive in the other large screens.

Cc1ccc(CN2CCS(=O)(=O)CC2)cc1	CYP2C19 inhib 66
CCN1CCN(S(=O)(=O)c2ccc3c(c2)OCCO3)CC1	none
CC1=Nc2ncnn2C(c2ccccc2)/C1=N\O (stereo not given)	none
Cc1cc(-c2ccccc2)nc(SCC(=O)c2cccc([N+](=O)[O-])c2)n1	CYP2C9 inhib 68.1
COc1ccc(N/C=C\C(=O)c2ccc3c(c2)OCO3)cc1	none
COC(=O)c1cc2sccc2n1CC(=O)Nc1cccc(SC)c1	none
C=CCn1c(=O)c2ccccc2n2c(SCc3nnc(-c4ccccc4Br)o3)nnc12	CYP2C9 inhib 64, CYP2C19 inhib 66
Cc1ccc(S(=O)(=O)/N=C2/NC(=O)/C(=C/c3cccnc3)S2)cc1	CYP2C9 inhib 98, CYP2C19 inhib 68
O=C(NCC1CCCO1)c1onc(CSc2ccc(F)cc2)c1C(=O)O (stereo not given)	none
O=C(Cc1csc(Nc2nc(=S)[nH]c3ccccc23)n1)NCc1ccc(Cl)cc1	CYP2C9 inhib 83, CYP2C19 inhib 56
C=CCSc1ncccc1C(=O)NCc1ccccc1	CYP2C19 inhib 88
CCn1cc(C(=O)OCC(=O)Nc2cc(S(=O)(=O)N(C)C)ccc2C)c(=O)c2ccc(C)nc21	none
c1ccc(CSc2nnc(Cc3ccccn3)o2)cc1	none
Cc1occc1-c1nnc(SCC(=O)Nc2ccccc2)n1CCc1ccccc1	CYP2C9 inhib 85, CYP2C19 inhib 92
O=C(C1CCN(c2nnc(-n3cccc3)s2)CC1)N1CCN(Cc2ccc3c(c2)OCO3)CC1	none
CC(OC(=O)C(NC(=O)c1ccco1)C(C)C)C(=O)Nc1ncc(Cl)cc1Cl (stereo not given)	none
COc1ccc(CC(=O)N2CCCC(C)C2)cc1 (stereo not given)	none
Cn1c(=O)n(Cc2ccc(F)cc2)c(=O)c2c1nc1n2CCCN1C1CCCCC1	none
O=C(O)CCn1c(SCc2cccc3ccccc23)nc2ccccc21	CYP2C9 inhib 66
CSCCOC(=O)c1[nH]c2c(c1C)C(=O)CC(c1ccco1)C2 (stereo not given)	CYP2C9 inhib 52.4
CC(=O)Nc1sc2c(c1C#N)CCCC2	none
Oc1ccc2ccccc2c1N=Nc1ccccn1	CYP2C9 inhib 67
O=C(CCCOc1ccccc1)N1CCN(c2ccc(F)cc2)CC1	CYP2C19 inhib 77
CCC1CCCCN1C(=O)Cn1c(=O)oc2ccccc21 (stereo not given)	CYP2C19 inhib 83
CC1=C(C#N)C(c2ccoc2)C(C(=O)OCc2ccccc2)=C(N)S1 (stereo not given)	CYP2C9 inhib 100, CYP2C19 inhib 98
Cc1c(-c2ccccc2)sc(Br)c1C(=O)N1CCOCC1	none
O=C(NCc1ccc2c(c1)OCO2)c1ccc(-c2ccc(Cl)cc2)o1	CYP2C9 inhib 99.5
CCOCCCNS(=O)(=O)c1ccc2c(c1)oc(=O)n2CC(=O)OCC	none
CCOC(=O)C1=C(c2ccccc2)OC(N)=C(C#N)C1c1ccco1 (stereo not given)	none
O=C(O)Cn1c(P(=O)(O)c2ccccc2)nc2ccccc21	none
CCOc1ccc(NC(=O)C(=O)NCCCn2ccnc2)cc1	CYP2C9 inhib 60, CYP2C19 inhib 73
COc1ccc(Cc2nn3c(-c4ccccc4OC)nnc3s2)cc1	CYP2C9 inhib 60, CYP2C19 inhib 82
COc1cc2c(cc1OC)C(C(=O)Nc1ccc3c(c1)OCCO3)C(c1cccnc1)N(C)C2=O (stereo not given)	CYP2C9 inhib 54
COc1ccc(-c2nnc(COc3ccc4ccccc4c3)o2)cc1OC	none
O=C(NCCCN=C1NS(=O)(=O)c2ccccc21)c1ccncc1	CYP2C9 inhib 80
CCOc1ccc(NC(=O)c2ccccc2OC)cc1	CYP2C9 activ 3.3
O=C(Cc1cccs1)N1CCC(c2nc3c(nnn3Cc3ccccc3Cl)c(=O)[nH]2)CC1	CYP2C9 inhib 100, CYP2C19 inhib 79
Cn1c(Cl)c(/C=N/OC(=O)c2ccc(Cl)cc2)c2ccccc21	CYP2C9 activ 2.1
Nc1ccc(O)c(-c2nc3ccccc3s2)c1	none
CC1CCCC(C)N1C(=O)COC(=O)c1ccc(O)cc1 (stereo not given)	none
CC1Oc2ccccc2N(Cc2ccccc2F)C1=O (stereo not given)	CYP2C9 inhib 67, CYP2C19 inhib 90
Cc1nn(-c2ccccc2)c(Cl)c1C(=O)OC(C)C(=O)NC(=O)NC1CCCCC1 (stereo not given)	CYP2C9 inhib 55
COc1ccc(S(=O)(=O)N2CCN(Cc3c[nH]c4ccccc34)CC2)cc1	CYP2C19 inhib 52.4
COC(=O)c1ccc(OCC(=O)Nc2nn(-c3ccccc3)nc2C(N)=O)cc1	none
O=C(Cn1c(=O)oc2cc(S(=O)(=O)N3CCCCCC3)ccc21)NC1CCCCCCC1	none
CC(SCc1cn2cc(Cl)ccc2n1)C(=O)O (stereo not given)	none
Cc1ccc(NC(=O)NCCCc2ccccc2)cc1	CYP2C19 inhib 59.2
Brc1ccccc1Cn1c(-c2cncs2)nc2ccccc21	none
CC1=CC2=C(OC1N(C)C)c1cccc3cccc(c13)C2=O (stereo not given)	none
O=C(CSc1ccccc1)N1CCc2ccccc21	CYP2C19 inhib 94
CCCCC(=O)Nc1ccc(C(=O)N2CCC(C(=O)OCC)CC2)cc1	CYP2C9 inhib 54, CYP2C19 inhib 68
COCCN(C(=O)C(C)C)c1nnc(-c2cccc(C)c2)s1	CYP2C9 inhib 60.8
Fc1ccc(-c2nc3n(n2)Cc2ccccc2-3)cc1	none
CC1CCCC(NC(=O)COC(=O)c2cc(S(=O)(=O)N3CCCCC3)ccc2N2CCOCC2)C1C (stereo not given)	CYP2C9 inhib 81.7, CYP2C19 inhib 78.5
N#Cc1c(-c2ccccc2)nc(N2CCCCCC2)[nH]c1=O	none
Cc1c(C(=O)OCCOC(C)C)[nH]c2c1C(=O)CC(c1ccco1)C2 (stereo not given)	CYP2C9 inhib 75.0
COC(=O)c1cc(C)sc1NC(=O)c1cccnc1	none
Cc1cc(C)n2c(Br)c(CSc3nc4ccccc4o3)nc2n1	none
CCC(c1nnnn1Cc1ccco1)N(Cc1cc2cc(C)cc(C)c2[nH]c1=O)CC1CCCO1 (stereo not given)	CYP2C9 inhib 79, CYP2C19 inhib 74
CN(C)c1ccnc(Oc2ccccc2)c1C#N	none
CCCNc1nc(NCC)nc(OC)n1	none
CCN(CCCNC(=O)c1c(C)cc(=O)oc1C)c1ccccc1	CYP2C9 inhib 83.1, CYP2C19 inhib 98.5
COC(=O)c1ccc(NC(=O)CN2CCN(S(=O)(=O)c3cc(Cl)ccc3OC)CC2)cc1	CYP2C9 activ 2.7, CYP2C19 inhib 94.7
CCCCCCn1c(N2CCC(C(N)=O)CC2)nc2c1c(=O)n(C)c(=O)n2C	none
S=c1[nH]nc(Cc2cccc3ccccc23)n1-c1ccccc1	CYP2C9 inhib 90
C(=N\n1cnnc1)/c1cccc2ccccc12	none
COC(=O)c1sccc1OC(C)C(C)=O (stereo not given)	none
O=C(CSc1nc2ccccc2c(=O)n1CCCO)NCc1ccccc1	none
